Measurements: PubChem BioAssay (NCATS)
Records with an inconclusive call do not appear. Active and inactive are the calls of the source. The call rests on the fitted dose curve; in most records, active means well fitted cell-killing curve with a large enough effect; inconclusive means small, poorly fitted or top-dose-only effect, or effect the other way; inactive means no such curve, though single readings can be large or run the other way.

assay: Quantitative High-Throughput drug screen in 47 multiple myeloma cell lines against the NCATS MIPE library collection: Delta47_JCRB cell viability assay (AID 1918925; further: nearly all actives have a fitted effect of over 45% in size); settings: Delta47 myeloma viability, CellTiter-Glo ATP, 48 h; series mostly up to 45.8 µM; viability (% of DMSO): at the top concentration
Outline: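 CellTiter-Glo ATP luminescence gave viability after 48 h compound treatment at 37C of 500 multiple myeloma cells per well. Normalisation used DMSO-only wells as 100% and media-only wells as 0% viability; primary qHTS of approved and investigational drugs.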
Potency means the concentration at half of the fitted maximal effect.

Structure (SMILES)	Potency	viability (% of DMSO)
COC(=O)N[C@H](C(=O)N1CCC[C@@H]1c1ncc(-c2ccc(-c3ccc(-c4cnc([C@@H]5CCCN5C(=O)[C@@H](NC(=O)OC)C(C)C)[nH]4)cc3)cc2)[nH]1)C(C)C	20.9 µM (active)	
COc1ccc(-c2oc3c(CC=C(C)C)c(OC4O[C@H](CO)[C@@H](O)[C@H](O)[C@@H]4O)cc(O)c3c(=O)c2OC2O[C@@H](C)[C@H](O)[C@@H](O)[C@@H]2O)cc1 (some centres undefined)	18.7 µM (active)	
CC[C@@H]1C=C(C)C[C@H](C)C[C@H](OC)[C@H]2O[C@@](O)(C(=O)C(=O)N3CCCC[C@@H]3C(=O)O[C@H](C(C)=C[C@@H]3CC[C@H](Cl)[C@H](OC)C3)[C@H](C)[C@@H](O)CC1=O)[C@H](C)C[C@H]2OC	16.6 µM (active)	
O=C(O)c1ccc(-c2cc3cccnc3c(-c3ccc4nonc4c3)n2)cc1	23.5 µM (active)	
C=C1C(=O)OC2C=C(C)CCC=C(C)CCC12 (centres undefined)	18.7 µM (active)	
NC[C@@H]1O[C@@H](O[C@H]2[C@@H](O)[C@H](O[C@@H]3[C@@H](O)[C@@H](N)C[C@H](N)[C@H]3O[C@H]3O[C@H](CN)[C@@H](O)[C@@H](O)[C@H]3N)O[C@H]2CO)[C@H](N)[C@@H](O)[C@@H]1O		106% (inactive)
CCC(CC)[C@H](NC(C)=O)[C@@H]1[C@H](O)[C@@H](C(=O)O)C[C@@H]1N=C(N)N		81.6% (inactive)
Clc1ccc(CCC(Cn2ccnc2)Sc2c(Cl)cccc2Cl)cc1 (centres undefined)	23.5 µM (active)	
CNC(=O)c1ccccc1Sc1ccc2c(C=Cc3ccccn3)n[nH]c2c1	3.72 µM (active)	
